Entries with a potency or affinity are not part of this list. Activity calls are given as the source filed them.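 Rule for the calls: active = cytotoxic signal drop whose half-maximal concentration is at most twice the top valid dose; inconclusive = flat drop between 30% and 70%, or poor fit; inactive = the rest.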

For 25 compounds, outcome results are on record in PubChem BioAssay AID743318 (Broad Institute, 2014).

The experiment in a line: A549 cell cytotoxicity, dose response, cytotoxicity control, plate reader, dry powder, set 7 (AID 743318). The following applies: A549 viability, CellTiter-Glo ATP luminescence, 72 h; series mostly up to 26 µM. On the technique in general: In ATP-based viability assays light output follows the ATP content of the culture.
Consider `COc1cccc(OCCn2c(=S)[nH]c3ccccc32)c1`, for which the result was inactive.

Turning to `CC(C)c1ccccc1OCCn1c(=S)[nH]c2ccccc21`, the call was inactive. With `Cc1ccc2c(c1)[nH]c(=S)n2CCOc1ccccc1`, the result was inactive. In the case of `CC(C)c1ccc(OCCn2c(=S)[nH]c3ccccc32)cc1` it was “inactive”; in that of `Cc1cccc(OCCn2c(=S)[nH]c3ccccc32)c1C`, “inactive”; in that of `Cc1cccc(OCCn2c(=S)[nH]c3ccc(C(F)(F)F)cc32)c1`, “inactive”.

For `CC(C)(C)c1ccccc1OCCn1c(=S)[nH]c2ccccc21`, the compound was called inactive. `Cc1ccc(C(C)C)c(OCCn2c(=S)[nH]c3cccc(C)c32)c1`: the call was inactive. The value for `Cc1ccc(C(C)C)c(OCCn2c(=S)[nH]c3c(F)cccc32)c1` was “inactive”; that for `Cc1ccc(OCCn2c(=S)[nH]c3ccccc32)c(C(C)C)c1` was “inactive”; that for `Cc1ccc(OCCn2c(C)nc3ccccc32)cc1` was “inactive”. For `Cc1ccc(C(C)C)c(OCCn2c(=S)[nH]c3ccc(Cl)cc32)c1`, the compound was classed as inactive. On to `Cc1ccc(C(C)C)c(OCCn2c(=S)[nH]c3cccc(Cl)c32)c1`, for which the compound was classed as inactive. `COc1ccccc1OCCn1c(=S)[nH]c2ccccc21`: the result was inactive. With `Fc1cccc(OCCn2c(=S)[nH]c3ccccc32)c1`, the result was inactive. The value for `COCc1nc2ccccc2n1CCOc1ccc(C(C)(C)C)cc1` was “inactive”; that for `Cc1ccc(OCCn2cnc3ccccc32)cc1` was “inactive”. For `Cc1cccc(OCCn2c(=S)[nH]c3ccccc32)c1`, the compound was called inactive. On to `CSc1nc2ccccc2n1CCOc1cc(C)ccc1C(C)C`, for which the compound was called inactive. For the compound `Fc1cccc2c1[nH]c(=S)n2CCOc1ccccc1`, the compound was called inactive. For the compound `c1ccc(OCCn2cnc3ccccc32)cc1`, the compound was classed as inactive.

For the compound `Fc1ccc2[nH]c(=S)n(CCOc3ccccc3)c2c1`, the outcome was inactive.

For `Fc1ccccc1OCCn1c(=S)[nH]c2ccccc21`, the call was inactive.

In the case of `S=c1[nH]c2ccccc2n1CCOc1ccccc1Cl`, the compound was classed as inactive. Turning to `Cc1ccc(OCCn2c(=S)[nH]c3ccccc32)c(C)c1`, the outcome was inactive.
